Bioassay records (PubChem)
In the library only some 2.4% were active in any assay of this set; here they are far more common.
M1 ag = agonists of human M1 muscarinic receptor; P11229; CHO-K1 hM1, Fluo-8 calcium fluorescence, agonist mode; 0% DMSO, 100% acetylcholine EC100; activation, % at 3 µM; actives 0.33% (n = 360,000);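 active means activation above the run's mean compound activation plus 3 SD, cut at about 16% in these data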;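 further: peak over basal fluorescence ratio within a 140 s kinetic read after compound addition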
Target sequence (P11229 whole entry, looked up): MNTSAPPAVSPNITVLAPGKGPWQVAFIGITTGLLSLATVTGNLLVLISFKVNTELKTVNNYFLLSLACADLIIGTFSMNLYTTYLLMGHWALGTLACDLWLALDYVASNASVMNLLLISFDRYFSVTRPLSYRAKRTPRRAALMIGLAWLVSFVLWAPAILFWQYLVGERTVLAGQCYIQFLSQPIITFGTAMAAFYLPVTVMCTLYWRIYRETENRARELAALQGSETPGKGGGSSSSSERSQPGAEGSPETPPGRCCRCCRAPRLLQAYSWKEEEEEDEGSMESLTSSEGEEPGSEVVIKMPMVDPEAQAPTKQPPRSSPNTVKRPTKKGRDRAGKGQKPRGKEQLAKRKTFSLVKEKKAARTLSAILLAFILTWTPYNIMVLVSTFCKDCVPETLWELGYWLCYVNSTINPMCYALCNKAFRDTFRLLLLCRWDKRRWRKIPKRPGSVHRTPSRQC
M1 antag = antagonists of human M1 muscarinic receptor; P11229; CHO-K1 hM1, Fluo-8 calcium fluorescence, ACh EC80 antagonist; inhibition, % at 3 µM; actives 1.3% (n = 360,000); AID 588852;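 active means percent inhibition above its own plate's cutoff, namely the mean of that plate's compound wells plus 3 SD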;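 further: peak over basal fluorescence ratio during 140 s after agonist addition; 0% = ACh EC80 plus DMSO and 100% = DMSO alone without agonist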
M1 PAM = potentiates human M1 receptor response to acetylcholine | P11229 | CHO-K1 hM1, Fluo-8 calcium fluorescence, ACh EC20; 0% = ACh EC20, 100% = maximal ACh | activation, % at 3 µM | actives 0.088% (n = 360,000); in the data active means activation above about 19%, passing the limit was not always enough
M1 ag parental = counter-screen for M1 agonists: effect in parental CHO-K1 cells; Fluo-8 calcium fluorescence; scaled to maximal ATP response, vehicle zero; activation, % at 3 µM; actives 0.48% (n = 360,000); in the data active means activation above about 15%;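 further: untransfected CHO-K1 host cells lacking M1 receptor as counterscreen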
CHO-K1 Ca antag = nonselective inhibitor or artifact in parental CHO-K1 cells; ATP-induced calcium, Fluo-8 fluorescence; inhibition, % at 3 µM; actives 0.6% (n = 360,000);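 active means inhibition above a per-plate cutoff, the plate's mean sample inhibition plus 3 SD, cut at about 24% in these data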;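 further: 0% = DMSO plus EC80 ATP and 100% = DMSO alone without ATP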
CHO-K1 Ca PAM = nonselective activator or artifact in parental CHO-K1 calcium assay. ATP EC20, Fluo-8 calcium fluorescence; 0% at ATP EC20, 100% at ATP max. activation, % at 3 µM. actives 0.02% (n = 360,000);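 active means activation above the run cutoff, the mean activation of all test compounds plus 3 SD, cut at about 40% in these data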;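 further: peak over basal fluorescence ratio in a 140 s read after ATP addition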
* marks the source's active call; other numbers are inactive results.

What do the screens show for `CCOC(=O)N1CCC(N2Cc3cccc(C(=O)NCc4ccc(C)cc4)c3C2=O)CC1`?
M1 ag: -3; M1 antag: -7; M1 PAM: -1; M1 ag parental: 0; CHO-K1 Ca antag: 5; CHO-K1 Ca PAM: -1

How did O=C(NCCN1CCC(n2c(=O)[nH]c3ccccc32)CC1)c1cccs1 do in these assays?
M1 ag parental: 1; CHO-K1 Ca antag: 13; CHO-K1 Ca PAM: 2

Results for CC(C)CCOc1cccc(OCC(=O)Nc2ccncc2)c1 ?
M1 ag: 0; M1 antag: 26; M1 PAM: -14; M1 ag parental: 14; CHO-K1 Ca antag: 28*; CHO-K1 Ca PAM: -15

Results for Nc1nonc1-n1nnc(C(=O)N/N=C/c2ccoc2)c1-c1ccccc1 ?
M1 ag: 16*; M1 antag: -1; M1 PAM: 5; M1 ag parental: 6; CHO-K1 Ca antag: -10; CHO-K1 Ca PAM: 12

How did CCCSc1ccc([C@@H]2[C@@H]3C(=O)N(C)C(=O)[C@@H]3[C@]3(C(=O)OC)CCCN23)cc1OC do in these assays?
M1 ag: -3; M1 antag: 12; M1 PAM: -5; M1 ag parental: 0; CHO-K1 Ca antag: -4; CHO-K1 Ca PAM: -1

Results for COc1ccc(OCc2cc(C(=O)NCCN3CCCc4ccccc43)no2)c(Cl)c1 ?
M1 ag: -5; M1 antag: 53*; M1 PAM: -22; M1 ag parental: 2; CHO-K1 Ca antag: -4; CHO-K1 Ca PAM: 5

What do the screens show for `COc1ccccc1N1CCN(CC(=O)Nc2ccccc2C(=O)NC(C)c2ccccc2)CC1` (stereo not drawn)?
M1 ag: 7; M1 antag: 35*; M1 PAM: -19; M1 ag parental: 6; CHO-K1 Ca antag: 0; CHO-K1 Ca PAM: 5

What do the screens show for `CN(C)S(=O)(=O)c1cccc(COC(=O)c2cccnc2Cl)c1`?
M1 ag: 1; M1 antag: 20; M1 PAM: -9; M1 ag parental: 17*; CHO-K1 Ca antag: 19; CHO-K1 Ca PAM: -9

Results for O=C1CC(c2ccsc2)Sc2ccccc2N1 (stereo not drawn) ?
M1 ag: -4; M1 antag: -6; M1 PAM: 6; M1 ag parental: 20*; CHO-K1 Ca antag: 7; CHO-K1 Ca PAM: 12

Results for CC1(OC(=O)C2CCCC2)C(=O)C=C2C=C(c3ccsc3)N(C3CCCCC3)C=C2C1=O (stereo not drawn) ?
M1 ag: -4; M1 antag: 10; M1 PAM: -12; M1 ag parental: 0; CHO-K1 Ca antag: 6; CHO-K1 Ca PAM: -6

How did Cc1cccnc1NC(=O)c1ccc(Cl)c(S(=O)(=O)N2CCCCC2)c1 do in these assays?
M1 ag: -1; M1 antag: 0; M1 PAM: -1; M1 ag parental: 1; CHO-K1 Ca antag: -7; CHO-K1 Ca PAM: -16

What do the screens show for `Nc1nc(NCCc2ccccc2)nc(NCCO)c1[N+](=O)[O-]`?
M1 ag: 0; M1 antag: 14; M1 PAM: 0; M1 ag parental: 1; CHO-K1 Ca antag: -11; CHO-K1 Ca PAM: -8

What do the screens show for `CCN(CC)CCNC(=O)c1ccc(NC(=O)c2cn(-c3ccccc3)nc2-c2cccs2)cc1`?
M1 ag: -9; M1 antag: 61*; M1 PAM: -28; M1 ag parental: 2; CHO-K1 Ca antag: -4; CHO-K1 Ca PAM: 25

What do the screens show for `Cn1cnnc1SCC(=O)Nc1ccc(Cl)cn1`?
M1 ag: -2; M1 antag: -14; M1 PAM: 4; M1 ag parental: 0; CHO-K1 Ca antag: 33*; CHO-K1 Ca PAM: -16

How did CC1(C)C2CC=C(/C=N/NC(=S)Nc3cccnc3)C1C2 (stereo not drawn) do in these assays?
M1 ag: -5; M1 antag: 1; M1 PAM: 0; M1 ag parental: 16*; CHO-K1 Ca antag: 14; CHO-K1 Ca PAM: 15

What do the screens show for `Cc1ccccc1N/N=C/c1c(C)nc2ccccn12`?
M1 ag: -4; M1 antag: 4; M1 PAM: -3; M1 ag parental: 3; CHO-K1 Ca antag: -2; CHO-K1 Ca PAM: 1
